# Bioassay records deposited in PubChem BioAssay by National Center for Advancing Translational Sciences (NCATS).
# Rab9 prom act: activates the Rab9 promoter; 2.8% of 320,000 active; AID 485297; Huh7 Rab9 promoter-luciferase reporter, luminescence, 24 h; Potency, µM (top dose mostly 9.22 µM), for inactives: at the highest dose activation, negative = inhibition, actives largely listed as activators; further: % of control where 0% means no effect; nearly all actives have a fitted effect of over 60% in size
#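 Cell-based reporter: Huh7 stable for Rab9 promoter-driven luciferase, plated in reduced-serum medium with 10% FBS at 1500 cells/well, compound-treated 24 h at 37 °C, luminescence read after 10 min reagent.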
# SMN2 splice enh: SMN2 splice variant enhancement; 2.8% of 210,000 active; HEK293 SMN2-luciferase splicing reporter, luminescence, 30-36 h; Potency, µM (titrated, usually from 46.1 µM), without a hit: at the highest dose activity change, positive = activation, hits mostly activators; further: % of control where 0% means no effect; nearly all actives have a fitted effect of over 55% in size
#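 qHTS luciferase splicing reporter: luminescence rises when SMN2 exon 7 is included in transfected HEK293 cells. Compound exposure lasted 30-36 h at 37C, with 4.5 mM final sodium butyrate as control, followed by a ONE-Glo read.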
# Luc counter: blocks Kinase-Glo luciferase, a counter-screen artifact; AID 1379; Potency, µM (titrated, usually from 38.3 µM), inactives show at the top dose activity change, negative = inhibition, hits mostly inhibitors; Kinase-Glo luciferase, ATP luminescence, 8 min; 0.28% of 200,000 active; further: on the % scale 0 is the no-effect control and ±100 the full control effect; nearly all actives have a fitted effect of over 60% in size
#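 Substrate mix (final 50 mM imidazole pH 7.2, 50 mM KCl, 7 mM MgCl2, 10 uM ATP, 0.01% Tween 20, 0.05% BSA) plus pin-tool compound, then Kinase-Glo detection mix; 8 min ambient, luminescence read.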
# FLuc counter: counter-screen for miR-21 project: firefly luciferase inhibitors or activators; P08659; purified FLuc, Km substrates, luminescence inhibition; Potency, µM (series often up to 57.5 µM), for inactives: at the top dose activity change, negative = inhibition, usual class: inhibitors; 6.9% of 360,000 active;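 further: plate controls were vehicle for no effect and reference inhibitor for full effect; nearly all actives have a fitted effect of over 55% in size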
# Target sequence (P08659 whole entry, looked up): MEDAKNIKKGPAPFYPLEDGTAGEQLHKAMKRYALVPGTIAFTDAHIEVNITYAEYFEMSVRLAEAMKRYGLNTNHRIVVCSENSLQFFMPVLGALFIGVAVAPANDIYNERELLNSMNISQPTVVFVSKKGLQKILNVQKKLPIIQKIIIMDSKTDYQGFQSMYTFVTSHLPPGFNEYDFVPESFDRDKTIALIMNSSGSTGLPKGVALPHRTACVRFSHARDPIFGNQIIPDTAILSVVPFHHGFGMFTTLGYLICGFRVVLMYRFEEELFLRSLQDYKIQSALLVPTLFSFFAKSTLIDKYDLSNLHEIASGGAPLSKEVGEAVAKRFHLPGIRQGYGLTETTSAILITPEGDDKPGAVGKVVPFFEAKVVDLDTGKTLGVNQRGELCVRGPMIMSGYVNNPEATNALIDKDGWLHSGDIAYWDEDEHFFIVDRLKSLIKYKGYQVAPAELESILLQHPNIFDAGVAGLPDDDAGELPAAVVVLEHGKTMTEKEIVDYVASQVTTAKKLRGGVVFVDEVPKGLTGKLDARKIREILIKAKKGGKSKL
#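 Biochemical qHTS of compounds, final roughly 60 µM downward over six points, against 10 nM purified firefly luciferase using Km concentrations of substrates (10 uM D-luciferin, 10 uM ATP) in Tris acetate pH 7.5 buffer; luminescence output.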
# NPC1 promoter act: activates the NPC1 promoter. AID 485313. Huh7 NPC1 promoter luciferase reporter, 24 h. Potency, µM (doses to about 9.22 µM), for inactives: top-dose activation, actives largely listed as activators. 2.4% of 320,000 active; further: % of control where 0% means no effect; nearly all actives have a fitted effect of over 60% in size
#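 Huh7 cells stably carrying NPC1 promoter–luciferase, plated in Opti-MEM with 10% FBS for 2 h, were exposed to compound in DMSO for 24 h at 37 °C; luciferase reagent was added for 10 min and luminescence read.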
# ELG1 genotox: induces genotoxicity in HEK293T cells with luciferase-tagged ELG1 | Potency, µM (doses to about 46 µM), without a hit: top-dose activity change, positive = activation, most hits filed as activators | 1.3% of 330,000 active | HEK293T ELG1-luciferase reporter, luminescence, 16 h | AID 504466; further: % of control where 0% means no effect; nearly all actives have a fitted effect of over 60% in size
#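 Step 1: seed 2,000 HEK293T ELG1-luciferase cells per well. Step 2: add compound or DMSO, incubate 16 hr at 37 °C. Step 3: ONE-Glo, 30 min at room temperature, read luminescence.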
# * hit, by the source's call; ? = inconclusive; nt = no result given; [ ] = dose if it differs, or a comment. Rows were chosen to be rich in hits. Some 7.5% of all compounds tested hit in one or more screens of this group. The call rests on the fitted dose curve; in most records, active means well fitted curve in the direction sought with a large enough effect; inconclusive means small, poorly fitted or top-dose-only effect, or another doubt; inactive means no such curve, though single readings can be large; an effect the other way counts as inactive or inconclusive. Potency means the concentration at half of the fitted maximal effect.
SMILES,Rab9 prom act,SMN2 splice enh,Luc counter,FLuc counter,NPC1 promoter act,ELG1 genotox
COc1ccc(NC(=O)Cn2c(=O)ccc3cc(S(=O)(=O)N4CCCC4)ccc32)cc1Cl,nt,nt,nt,-2.0%,nt,nt
Cc1cccc(N2CC(c3nc4ccccc4n3CCC3CCCCC3)CC2=O)c1 (stereo unspecified),nt,nt,nt,-0.9%,nt,nt
Oc1ccc(CNc2ccc(C(F)(F)F)cc2Cl)c2cccnc12,-4.0%,nt,nt,1.8%,-3.2%,nt
Cc1nnc(NC(=O)c2cc3ccccc3o2)s1,?,nt,nt,6.01µM*,?,?
COc1ccccc1-c1nc2cc(NC(=O)c3ccccc3Cl)ccc2o1,nt,10.6%,nt,5.36µM*,nt,nt
COc1ccc(/C=C2\CC/C(=C\c3ccc(OC)c(OC)c3)C2=O)cc1OC,-5.7%,3.8%,-1.1%,1.2µM*,0.8%,12.0%
CCCCN(Cc1ccccc1)C(=O)C1CCC(=O)N(CCc2ccccn2)C1 (stereo unspecified),-0.3%,nt,nt,5.4%,-2.6%,5.5%
Cc1ccc(Cl)cc1N1CCN(C(=O)Cn2cnc3sc(C)c(S(=O)(=O)N4CCC(C)CC4)c3c2=O)CC1,nt,4.6%,nt,-2.7%,nt,nt
Cc1cccc(NC(=O)CSc2nc3n[nH]c(C)c3c(=N)n2-c2cccc(Cl)c2)c1,nt,nt,nt,-6.3%,nt,nt
N#Cc1cc2c(=O)n3ccccc3nc2n(-c2nnc(SCc3ccccc3Cl)s2)c1=O,nt,-2.5%,nt,-0.8%,nt,nt
Clc1c(-c2ccccc2)nnn1-c1ccccc1,2.24µM*,10µM*,-10.6%,3.38µM*,2.24µM*,8.2µM*
Cc1cccc(/C=N/n2c(C)nnc2C)c1,3.1%,1.4%,0.3%,2.8%,-2.3%,3.1%
Cc1nc(N/N=C\c2ccc3c(c2)OCO3)sc1C,0.316µM*,nt,nt,1.9µM*,1.58µM*,?
Cc1[nH]c2c(ccc3cccnc32)c1C,18.1%,nt,nt,23.9µM*,11.1%,5.0%
O=C(CCC(=O)OCC(=O)c1ccc(Cl)cc1)NC1CCCCC1,2.4%,-2.0%,-5.5%,-15.7%,-0.6%,-0.6%
O=C(c1ccc2nc(N3CCOCC3)sc2c1)N1CCCC1,1.8%,-15.2%,-3.7%,3.1%,1.3%,14.0%
CN(Cc1ccccc1)S(=O)(=O)c1nnc(NC(=O)c2cccc(Cl)c2)s1,nt,nt,nt,-17.8%,nt,nt
O=C(NCC1CCCN(C(=O)c2cscn2)C1)c1ccc(-c2ccccc2)cc1 (stereo unspecified),4.8%,nt,-1.2%,16.9µM*,-2.1%,4.6%
COc1ccc2oc(=N)c(C(=O)Nc3cccc(C)c3C)cc2c1,4.47µM*,nt,nt,0.757µM*,2.24µM*,?
O=C(Nc1cccc(-c2nc3ccccc3[nH]2)c1)c1ccccn1,15.9%,nt,nt,13.5µM*,13.5%,-18.7%
CCN1C(=S)SC(=O)C1=C1C=C(C)N(CCO)C(C)=C1,1.41µM*,-17.4%,6.8%,7.57µM*,1.26µM*,5.17µM*
C#CCn1c(=NC(=O)c2ccc3c(c2)OCCO3)sc2cc(OC)c(OC)cc21,nt,nt,nt,-1.2%,nt,nt
Cc1nc(-c2ccc(Cl)cc2)sc1C1(C)CC(c2cccc(F)c2)=NO1 (stereo unspecified),-3.9%,nt,nt,23.9µM*,14.3%,13.6%
O=C(Nc1ccccc1F)c1nc(S(=O)(=O)Cc2ccccc2F)ncc1Cl,nt,21.7%,nt,-14.0%,nt,nt
c1cncc(-c2csc(-c3cccnc3)n2)c1,0.9%,nt,nt,?,-4.8%,-9.0%
SMILES,Rab9 prom act,SMN2 splice enh,Luc counter,FLuc counter,NPC1 promoter act,ELG1 genotox
COc1ccc(OC)c(NC(=O)Nc2cc(NC(=O)Nc3cc(OC)ccc3OC)c(C)nc2C)c1,-3.0%,14.1µM*,0.4%,6.2%,-5.0%,?
Cc1cc(NC(=O)c2c(Cl)cccc2Cl)no1,2.5%,1.6%,0.2%,-14.5%,-1.9%,0.8%
C(#Cc1ccccc1)Cn1nnc2ccccc21,?,22.5%,-3.6%,16.9µM*,?,?
Cc1ccnc(NS(=O)(=O)c2ccc(NC(=O)c3nc(SC(C)C)ncc3Cl)cc2)n1,nt,-3.4%,nt,?,nt,nt
CC(C)=NNc1nc(-c2ccccc2)c(C)s1,-1.3%,-9.9%,-2.2%,?,1.1%,-3.2%
CC1(C)CC(=O)C=C(c2ccc(-c3ccccc3)cc2)C1,?,nt,nt,?,2.82µM*,?
COc1ccc(-n2c(C)cc(C(=O)CN3C(=O)c4ccccc4C3=O)c2C)cc1,24.3%,9.6%,3.4%,15.1µM*,14.3%,2.4%
C/C=C\C=C/C(=O)Nc1cccc(C2=NOC3(C2)C[C@@H](C(N)=O)N(C(=O)/C=C/CC)C3)c1 (stereo partly specified),10.4%,nt,nt,16.9µM*,1.7%,4.5%
Nc1nn(-c2ccccc2)c(N)c1N=Nc1ccc2c(c1)OCO2,0.631µM*,6.31µM*,-6.4%,1.69µM*,?,?
COc1ccc(C2=C/C(=C\c3ccccc3OC(C)=O)C(=O)O2)cc1,19.4%,nt,nt,?,16.3%,3.7%
O=C(COC(=O)c1cccs1)c1ccccc1,3.98µM*,14.0%,-21.2%,0.849µM*,?,14.3%
O=C(O)c1cccc(NC2=C(Cl)C(=O)c3ccccc3C2=O)c1,?,3.8%,-7.5%,16.9µM*,24.9%,-23.6%
O=C(Nc1ccc(Nc2ccccc2)cc1)Nc1ccccc1Cl,?,nt,nt,10.7µM*,?,?
Cc1onc(-c2c(Cl)cccc2Cl)c1COC(=O)c1ccc(Cl)cc1,-0.6%,nt,nt,-1.9%,1.6%,-4.3%
CN(C)C(=O)c1cn(-c2ccccc2)nc1-c1cc2ccccc2oc1=O,0.0%,21.0%,1.2%,-5.0%,-0.5%,-4.4%
CCc1ccc(OCC(=O)NNC(=O)c2ccc(NC(=O)C3CC3)cc2)cc1,0.9%,nt,nt,3.5%,-2.0%,-1.0%
O=C(C1CCN(S(=O)(=O)c2cccc3nonc23)CC1)N1CCN(c2ccc(F)cc2)CC1,nt,-13.0%,nt,-0.1%,nt,nt
Cc1ccc(C)c(NC(=S)N/N=C2/CCCCc3ccccc32)c1,-3.2%,-37.9%,-2.4%,1.8%,0.1%,-9.1%
